According to PubChem BioAssay (NCI):
About 83,000 compounds went through this panel and 20% of them were active in at least one assay; those are over-represented in the sample as a whole.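 Each cell line was grown in a 96-well plate and treated with one concentration of compound for 48 hours. Values below 10 were considered active.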 Active and inactive are the calls of the source.

How the values were obtained:
Assay in all cases: NCI-60 one-dose screen, 48 h (100 = growth as untreated, 0 = no growth, -100 = all killed)
Settings in all cases: 10 µM unless noted
[1] = system: NCI-H23 lung
[2] = system: NCI-H226 lung
[3] = system: NCI-H322M lung
[4] = system: HOP-62 NSCLC
[5] = system: NCI-H460 lung
[6] = system: HOP-92 NSCLC
[7] = system: NCI-H522 lung
[8] = system: A549/ATCC NSCLC
[9] = system: 786-0 renal
[10] = system: COLO 205 colon
[11] = system: DU-145 prostate
[12] = system: K-562 leukemia
[13] = system: MALME-3M melanoma
[14] = system: MDA-MB-231 breast
[15] = system: RXF 393 renal
[16] = system: SF-268 CNS
[17] = system: SF-295 CNS
[18] = system: SF-539 CNS
[19] = system: UACC-257 melanoma
[20] = system: M14 melanoma

Measured: growth

Cn1cc(-c2nc(-c3c[nH]c4ccncc34)cs2)c2cc(Br)ccc21
active: [1] -64.2% | [2] 0.662% | [3] -93.1% | [4] -69.7% | [5] -71.4% | [6] -91.9% | [7] -70.8% | [8] -70.3% | [9] -78.5% | [10] -71.1% | [11] -95.9% | [12] -54.2% | [13] -79.2% | [14] -80.7% | [15] -94.4% | [16] -73.7% | [17] -78% | [18] -98% | [19] -46.4% | [20] -74.2%

Cc1c2ccccc2nc2c1ccc1cccnc12
inactive: [1] 74.5% | [2] 96.5% | [3] 101% | [4] 105% | [5] 73.8% | [6] 106% | [7] 63.5% | [8] 59.8% | [9] 95.8% | [10] 50.8% | [11] 95.6% | [12] 44.1% | [13] 88.3% | [14] 103% | [15] 108% | [16] 99.8% | [17] 89.3% | [18] 100% | [19] 72.3% | [20] 84.9%

CCc1cccc(Sc2cc(C(=O)N3Cc4ccc(OCCN(C)C)cc4C3)ccc2O)c1
inactive: [1] 41.2% | [2] 89.3% | [3] 62.9% | [4] 71.5% | [5] 38.9% | [6] 57.1% | [7] 66.8% | [8] 43.1% | [9] 70.6% | [10] 109% | [11] 38.9% | [12] 22% | [13] 57.3% | [14] 80% | [15] 72.2% | [16] 63.8% | [17] 78.4% | [18] 89% | [19] 63.3% | [20] 78.1%

COc1cc2nc(Nc3cccc(F)c3)nc(Nc3cc(C)[nH]n3)c2cc1OC
active: [1] -71.2% [20 µM] | [2] -49.4% [20 µM] | [3] -100% [20 µM] | [4] -53.2% [20 µM] | [5] -69.7% [20 µM] | [6] -88.9% [20 µM] | [7] -42% [20 µM] | [8] -55% [20 µM] | [9] -81.8% [20 µM] | [10] -60.9% [20 µM] | [11] -94.7% [20 µM] | [12] -31.1% [20 µM] | [13] -98.1% [20 µM] | [14] -98.6% [20 µM] | [15] -88.7% [20 µM] | [16] -69.9% [20 µM] | [17] -92.1% [20 µM] | [18] -100% [20 µM] | [19] -62.4% [20 µM] | [20] -91.4% [20 µM]

COc1ccc2nc(SCC(=O)Nc3ccccc3C)[nH]c2c1
inactive: [1] 101% | [2] 92.2% | [3] 90% | [4] 90% | [5] 104% | [6] 83.2% | [7] 87.9% | [8] 84% | [9] 99.9% | [10] 113% | [11] 105% | [12] 97.5% | [13] 96.9% | [14] 98.6% | [15] 105% | [16] 102% | [17] 93% | [18] 101% | [19] 90% | [20] 101%

O=C1/C(=C/c2ccc(C(F)(F)F)cc2)COc2ccc(O)cc21
active: [7] -13.6% | [12] 5.54%
inactive: [1] 98% | [2] 107% | [3] 95.2% | [4] 96.2% | [5] 98.4% | [6] 82.4% | [8] 87.1% | [9] 80% | [10] 90.7% | [11] 99.1% | [13] 88.7% | [14] 79.4% | [15] 102% | [16] 85.3% | [17] 99.1% | [18] 86.7% | [19] 98.1% | [20] 85.6%

COc1ccc(C(C)=O)cc1S(N)(=O)=O
inactive: [1] 98.2% | [2] 101% | [3] 97.1% | [4] 112% | [5] 104% | [6] 92% | [7] 75.6% | [8] 88% | [9] 89.4% | [10] 115% | [11] 106% | [12] 104% | [13] 99.3% | [14] 103% | [15] 102% | [16] 101% | [17] 94.6% | [18] 104% | [19] 91.9% | [20] 95%

CCOC(=O)c1c2c(n3c1NCC3)-c1ccccc1C2=O
inactive: [1] 99% | [2] 99.6% | [3] 105% | [4] 102% | [5] 107% | [6] 84% | [7] 36.2% | [8] 101% | [9] 94.3% | [10] 110% | [11] 100% | [12] 87.3% | [13] 89.9% | [14] 107% | [15] 102% | [16] 99.6% | [17] 96% | [18] 93.7% | [19] 95.7% | [20] 104%
